Read-out in assay [1]: catalase (CAT), CAT (gene 847)
Kind of assay: LTEA_HepaRG_CAT: Life Technologies and Expression Analysis (LTEA) Assay for catalase (CAT) using HepaRG (AID 2283452). Particulars: mRNA level, 48 h; actives raise or lower the signal. A digest of the protocol: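 HepaRG cells in serum-free induction medium, 0.5% DMSO vehicle, exposed 48 h in duplicate over 8 half-log concentrations from 100 uM. CAT mRNA measured by qRT-PCR, normalized to ACTB, GAPDH, POLR2A; bidirectional fit versus DMSO.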

Read-out in assay [2]: flavin-containing dimethylaniline monooxygenases 3 (FMO3), FMO3 (gene 2328)
The experiment in a line: LTEA_HepaRG_FMO3: Life Technologies and Expression Analysis (LTEA) Assay for flavin-containing dimethylaniline monooxygenases 3 (FMO3) using HepaRG (AID 2283453). Particulars: mRNA level, 48 h; actives raise or lower the signal. A digest of the protocol:
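Differentiated HepaRG cells in serum-free induction medium, exposed 48 h in duplicate to 8 half-log concentrations up to 100 uM in 0.5% DMSO. FMO3 mRNA by qRT-PCR, normalized to ACTB, GAPDH, POLR2A; bidirectional fit vs DMSO.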

Read-out in assay [3]: Cytochrome P450 (CYP1A1), CYP1A1 (gene 1543)
Kind of assay: LTEA_HepaRG_CYP1A1: Life Technologies and Expression Analysis (LTEA) Assay for Cytochrome P450 (CYP1A1) using HepaRG (AID 2283454). Particulars: mRNA level, 48 h; actives raise or lower the signal. The essentials: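 CYP1A1 transcript levels measured by Fluidigm qRT-PCR against three housekeeping genes, 48 h after chemical dosing of human HepaRG cells (highest concentration 100 uM, half-log steps, 0.5% DMSO vehicle). Gain or loss of signal fitted relative to DMSO.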

Read-out in assay [4]: CFLAR gene, CFLAR (gene 8837)
The experiment in a line: LTEA_HepaRG_CFLAR: Life Technologies and Expression Analysis (LTEA) Assay for CFLAR gene using HepaRG (AID 2283455). The following applies: mRNA level, 48 h; actives raise or lower the signal. The essentials: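 Differentiated HepaRG cells in serum-free induction medium were exposed 48 h in duplicate to eight half-log concentrations up to 100 uM in 0.5% DMSO; mRNA measured by TaqMan qRT-PCR, normalized to ACTB, GAPDH, POLR2A; bidirectional fitting versus DMSO.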

Read-out in assay [5]: Forkhead box O1 (FOXO1), FOXO1 (gene 2308)
Kind of assay: LTEA_HepaRG_FOXO1: Life Technologies and Expression Analysis (LTEA) Assay for Forkhead box O1 (FOXO1) using HepaRG (AID 2283456). Particulars: mRNA level, 48 h; actives raise or lower the signal. The essentials:
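Differentiated HepaRG cells, in serum-free induction medium with 0.5% DMSO, exposed 48 h in duplicate to 8-point half-log series from 100 uM. FOXO1 mRNA measured by TaqMan qRT-PCR, normalized to ACTB, GAPDH, POLR2A; bidirectional fit versus DMSO.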

Assay [6] can be described thus: CEETOX_H295R_TESTO: CeeTox H295R High-throughput Steroidogenesis Assay for Testosterone (TESTO) (AID 2283457).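 On AC50: cells exposed to chemicals for 48 h before medium collection.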 The following applies: actives raise or lower the signal. A digest of the protocol: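 Testosterone secreted into the medium over 48 h by H295R cells (maximum passage 10) was quantified by LC-MS/MS after MTBE extraction. Fitted in both directions against DMSO, with concentrations diluted until MTT viability was ≥70%.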

Read-out in assay [7]: growth arrest and DNA damage 45 (GADD45A), GADD45A (gene 1647)
The experiment in a line: LTEA_HepaRG_GADD45A: Life Technologies and Expression Analysis (LTEA) Assay for growth arrest and DNA damage 45 (GADD45A) using HepaRG (AID 2283458). Particulars: mRNA level, 48 h; actives raise or lower the signal. A digest of the protocol:
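Differentiated HepaRG cells exposed 48 h in serum-free induction medium to 8 concentrations, top 100 uM in half-log steps, 0.5% DMSO. GADD45A mRNA quantified by qRT-PCR, normalized to ACTB, GAPDH and POLR2A; bidirectional fit versus DMSO.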

Read-out in assay [8]: Forkhead box O3 (FOXO3), FOXO3 (gene 2309)
Kind of assay: LTEA_HepaRG_FOXO3: Life Technologies and Expression Analysis (LTEA) Assay for Forkhead box O3 (FOXO3) using HepaRG (AID 2283459). The following applies: mRNA level, 48 h; actives raise or lower the signal. The essentials: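 Differentiated human HepaRG cells, 48 h post-plating, exposed in duplicate for 48 h in serum-free induction medium; 8-point half-log series from 100 uM in 0.5% DMSO. FOXO3 mRNA by TaqMan qRT-PCR, normalized to ACTB/GAPDH/POLR2A; bidirectional fit versus DMSO.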

Read-out in assay [9]: ABC Transporter (ABCB1), ABCB1 (gene 5243)
Kind of assay: LTEA_HepaRG_ABCB1: Life Technologies and Expression Analysis (LTEA) Assay for ABC Transporter (ABCB1) using HepaRG (AID 2283460). The following applies: mRNA level, 48 h; actives raise or lower the signal. A digest of the protocol: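 HepaRG cells exposed in duplicate for 48 h in serum-free induction medium to eight half-log concentrations up to 100 uM in 0.5% DMSO. ABCB1 mRNA quantified by qRT-PCR, normalised to ACTB, GAPDH and POLR2A; fitted bidirectionally versus DMSO.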

Read-out in assay [10]: growth arrest and DNA damage 45 (GADD45B), GADD45B (gene 4616)
The experiment in a line: LTEA_HepaRG_GADD45B: Life Technologies and Expression Analysis (LTEA) Assay for growth arrest and DNA damage 45 (GADD45B) using HepaRG (AID 2283461). Particulars: mRNA level, 48 h; actives raise or lower the signal. A digest of the protocol:
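Transcript level quantified by Fluidigm TaqMan qRT-PCR with three housekeeping genes for normalization, analyzed for up- or down-regulation against 0.5% DMSO. HepaRG cultures dosed 48 h at eight half-log concentrations up to 100 uM, duplicates.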

Read-out in assay [11]: ABC Transporter (ABCC3), ABCC3 (gene 8714)
Kind of assay: LTEA_HepaRG_ABCC3: Life Technologies and Expression Analysis (LTEA) Assay for ABC Transporter (ABCC3) using HepaRG (AID 2283462). Particulars: mRNA level, 48 h; actives raise or lower the signal. The essentials: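 Transcript level by TaqMan qRT-PCR, normalised to three housekeeping genes, fitted in both directions relative to vehicle. Chemicals tested in duplicate at eight half-log concentrations up to 100 uM for 48 h on HepaRG cells (0.5% DMSO).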

Read-out in assay [12]: ABC Transporter (ABCB11), ABCB11 (gene 8647)
The experiment in a line: LTEA_HepaRG_ABCB11: Life Technologies and Expression Analysis (LTEA) Assay for ABC Transporter (ABCB11) using HepaRG (AID 2283463). Particulars: mRNA level, 48 h; actives raise or lower the signal. A digest of the protocol:
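Differentiated human HepaRG cells in serum-free induction medium, dosed in duplicate for 48 h. Eight-point half-log series from 100 uM in 0.5% DMSO; ABCB11 mRNA by qRT-PCR, normalized to ACTB, GAPDH, POLR2A, fitted bidirectionally versus DMSO.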

Read-out in assay [13]: ABC Transporter (ABCC2), ABCC2 (gene 1244)
Kind of assay: LTEA_HepaRG_ABCC2: Life Technologies and Expression Analysis (LTEA) Assay for ABC Transporter (ABCC2) using HepaRG (AID 2283464). Particulars: mRNA level, 48 h; actives raise or lower the signal. The essentials: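 Endpoint is ABCC2 transcript level from qRT-PCR, normalized to three housekeeping genes and fitted bidirectionally relative to DMSO. Human HepaRG cells received test chemical for 48 h at up to 100 uM (8 points, half-log steps, 0.5% DMSO), duplicate wells.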

Read-out in assay [14]: Broad substrate specificity ATP-binding cassette transporter ABCG2 (Homo sapiens) (UniProt Q9UNQ0)
Kind of assay: LTEA_HepaRG_ABCG2: Life Technologies and Expression Analysis (LTEA) Assay for ABC Transporter (ABCG2) using HepaRG (AID 2283465). Particulars: mRNA level, 48 h; actives raise or lower the signal. A digest of the protocol:
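Differentiated HepaRG cells were exposed for 48 h in serum-free induction medium to 8 half-log concentrations, top 100 uM, in 0.5% DMSO. ABCG2 mRNA was measured by qRT-PCR, normalized to ACTB, GAPDH and POLR2A, with bidirectional fitting versus DMSO.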

Read-out in assay [15]: ATP-citrate lyase (ACLY), ACLY (gene 47)
The experiment in a line: LTEA_HepaRG_ACLY: Life Technologies and Expression Analysis (LTEA) Assay for ATP-citrate lyase (ACLY) using HepaRG (AID 2283466). Particulars: mRNA level, 48 h; actives raise or lower the signal. The essentials: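 Differentiated HepaRG cells exposed 48 h in serum-free induction medium to eight half-log concentrations up to 100 uM in 0.5% DMSO, duplicates. Transcript measured by Fluidigm TaqMan qRT-PCR, normalized to ACTB, GAPDH, POLR2A; bidirectional fit versus DMSO.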

Read-out in assay [16]: Peroxisomal acyl-coenzyme A oxidase 1 (ACOX1) gene, ACOX1 (gene 51)
The experiment in a line: LTEA_HepaRG_ACOX1: Life Technologies and Expression Analysis (LTEA) Assay for Peroxisomal acyl-coenzyme A oxidase 1 (ACOX1) gene using HepaRG (AID 2283467). Particulars: mRNA level, 48 h; actives raise or lower the signal. A digest of the protocol: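 HepaRG cells, plated 48 h then switched to serum-free induction medium, were exposed in duplicate for 48 h to 8-point half-log concentrations up to 100 uM in 0.5% DMSO. ACOX1 mRNA was measured by qRT-PCR, normalized to ACTB/GAPDH/POLR2A, and fitted bidirectionally versus DMSO.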

Read-out in assay [17]: Alkaline Phosphatase, Placental (ALPP) gene, ALPP (gene 250)
The experiment in a line: LTEA_HepaRG_ALPP: Life Technologies and Expression Analysis (LTEA) Assay for Alkaline Phosphatase, Placental (ALPP) gene using HepaRG (AID 2283468). The following applies: mRNA level, 48 h; actives raise or lower the signal. A digest of the protocol:
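ALPP transcript level, measured by qRT-PCR and normalized to three housekeeping genes (ACTB, GAPDH, POLR2A), after 48 h dosing of differentiated HepaRG in serum-free induction medium. Top concentration 100 uM with half-log dilutions (8 points, 0.5% DMSO, duplicates); bidirectional fitting relative to DMSO.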

Read-out in assay [18]: Bcl-2 (BAD) gene, BAD (gene 572)
The experiment in a line: LTEA_HepaRG_BAD: Life Technologies and Expression Analysis (LTEA) Assay for Bcl-2 (BAD) gene using HepaRG (AID 2283469). The following applies: mRNA level, 48 h; actives raise or lower the signal. The essentials:
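Differentiated HepaRG cells were exposed in duplicate in 0.5% DMSO for 48 h to eight-point half-log concentrations up to 100 uM. BAD mRNA was measured by Fluidigm TaqMan qRT-PCR, normalized to ACTB, GAPDH and POLR2A, and fitted bidirectionally against DMSO.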

Read-out in assay [19]: Bcl-2 (BAX) gene, BAX (gene 581)
Kind of assay: LTEA_HepaRG_BAX: Life Technologies and Expression Analysis (LTEA) Assay for Bcl-2 (BAX) gene using HepaRG (AID 2283470). Particulars: mRNA level, 48 h; actives raise or lower the signal. The essentials:
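Differentiated HepaRG cells exposed 48 h in serum-free induction medium, eight half-log concentrations from 100 uM, in duplicate, 0.5% DMSO vehicle. BAX mRNA by TaqMan qRT-PCR, normalised to ACTB, GAPDH and POLR2A.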

Read-out in assay [20]: adenosine kinase (ADK) gene, ADK (gene 132)
Kind of assay: LTEA_HepaRG_ADK: Life Technologies and Expression Analysis (LTEA) Assay for adenosine kinase (ADK) gene using HepaRG (AID 2283471). Particulars: mRNA level, 48 h; actives raise or lower the signal. The essentials:
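Differentiated HepaRG cells dosed 48 h in serum-free induction medium, 0.5% DMSO vehicle, eight half-log concentrations from 100 uM, in duplicate. ADK mRNA by TaqMan qRT-PCR normalised to ACTB, GAPDH, POLR2A; bidirectional fit versus DMSO.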

Structures are written as SMILES. Values joined by “and” are separate entries in the source; they are usually repeats but may differ in a detail not shown here. Equal values may be shown once. Where a structure was tested more than once in an assay, its records may differ in their call. Active and inactive are the calls of the source. How the source made its calls: active means hit-call score of the fitted dose curve at least 0.9, where 1 is the maximum; inactive means score below 0.9.

These results are taken from PubChem BioAssay (EPA / NIEHS).

Sequence of Broad substrate specificity ATP-binding cassette transporter ABCG2 (Homo sapiens) (Q9UNQ0 whole entry, looked up): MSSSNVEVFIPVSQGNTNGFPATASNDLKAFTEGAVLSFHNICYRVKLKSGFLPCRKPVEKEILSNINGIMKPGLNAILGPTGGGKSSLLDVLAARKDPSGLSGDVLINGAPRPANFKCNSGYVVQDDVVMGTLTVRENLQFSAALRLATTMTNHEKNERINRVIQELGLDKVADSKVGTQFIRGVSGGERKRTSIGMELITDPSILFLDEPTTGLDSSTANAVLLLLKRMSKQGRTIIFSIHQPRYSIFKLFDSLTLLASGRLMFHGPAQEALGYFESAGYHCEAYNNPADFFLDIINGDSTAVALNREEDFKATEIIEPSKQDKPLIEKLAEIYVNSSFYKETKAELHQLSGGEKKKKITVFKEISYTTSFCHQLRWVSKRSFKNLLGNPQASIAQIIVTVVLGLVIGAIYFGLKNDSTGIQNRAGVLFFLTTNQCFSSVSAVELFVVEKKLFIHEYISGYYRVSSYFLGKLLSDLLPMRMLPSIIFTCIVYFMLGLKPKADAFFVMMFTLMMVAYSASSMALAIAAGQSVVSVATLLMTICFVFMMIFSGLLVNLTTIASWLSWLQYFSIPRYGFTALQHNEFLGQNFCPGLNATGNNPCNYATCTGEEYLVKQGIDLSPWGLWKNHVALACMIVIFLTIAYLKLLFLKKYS

With `Oc1ccc(Cl)cc1Cc1ccccc1`, the result in assay [1], in [2], in [4], in [5], in [7] and in assay [8] was inactive. In addition, the compound was classed as inactive in assay [9], in assay [10], in assay [11], in assay [13], in assay [14] and in [15]. Moreover, the result in [16], in assay [17], in assay [18], in [19] and in assay [20] was inactive. Moreover, the AC50 was 84.7 µM (active) and 81.3 µM (active) and 84.4 µM (active) in assay [3]; 82.3 µM (active) in assay [4]; 78 µM (active) in assay [6]; 91.5 µM (active) and 87.9 µM (active) in [8]; 93.7 µM (active) and 67 µM (active) and 80 µM (active) in assay [12].

For `COc1nn(CSP(=S)(OC)OC)c(=O)s1`, the outcome in assay [2], in [4], in [5], in assay [7], in assay [8] and in assay [9] was inactive. Also, the compound was called inactive in assay [10], in assay [11], in assay [12], in assay [13], in assay [14] and in [15]. Also, the outcome in assay [16], in assay [17], in [18] and in assay [19] was inactive. The AC50 in assay [3] was 24.3 µM (active).

For the compound `C[C@H]1[C@H](c2ccc(Cl)cc2)SC(=O)N1C(=O)NC1CCCCC1`, the AC50 was 66.2 µM (active) in assay [1]; 75 µM (active) in assay [2]; 14.9 µM (active) in assay [3]; 83.2 µM (active) in assay [5]; 32.8 µM (active) in assay [9]; 82.2 µM (active) in [10]. Also, the AC50 in assay [12] is 76.5 µM (active); in assay [14], 39.7 µM (active); in [15], 79.7 µM (active); in assay [17] it was 32.1 µM (active); in assay [19], 77.2 µM (active). The compound was classed as inactive in [4], in [6], in assay [8], in assay [11], in [13] and in assay [16]. Further, the outcome in [18] was inactive.

The term AC50 denotes the concentration at which the activity in the assay is half-maximal.
